Bioassay records (PubChem)
LmPK inhibitor: inhibitors of Leishmania mexicana pyruvate kinase; Q27686; purified LmPK, Kinase-Glo ATP luminescence, 1 h; Potency, µM (highest dose often 57.5 µM), without a hit: top-dose activity change, negative = inhibition, most hits filed as inhibitors; hit rate 0.37% among 290,000; AID 1721; note: potency is the fitted concentration of half-maximal effect; % is set by controls: 0 for no effect and ±100 for the full control effect
Target sequence (Q27686 whole entry, looked up): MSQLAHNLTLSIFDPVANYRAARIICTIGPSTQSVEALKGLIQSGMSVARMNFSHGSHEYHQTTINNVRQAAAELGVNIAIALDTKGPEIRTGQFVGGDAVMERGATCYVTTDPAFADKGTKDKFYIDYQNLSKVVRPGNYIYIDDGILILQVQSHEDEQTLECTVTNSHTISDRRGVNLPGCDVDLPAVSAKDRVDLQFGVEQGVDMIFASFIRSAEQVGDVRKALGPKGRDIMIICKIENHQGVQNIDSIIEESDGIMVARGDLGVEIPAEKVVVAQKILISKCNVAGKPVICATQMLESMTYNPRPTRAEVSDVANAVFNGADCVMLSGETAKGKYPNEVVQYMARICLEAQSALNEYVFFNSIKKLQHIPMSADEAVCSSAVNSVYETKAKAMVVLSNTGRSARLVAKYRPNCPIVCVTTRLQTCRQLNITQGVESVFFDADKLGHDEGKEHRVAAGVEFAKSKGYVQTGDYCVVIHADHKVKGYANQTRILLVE
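Purified LmPK (0.1 nM) with 0.5 mM PEP and 0.1 mM ADP in imidazole buffer pH 7.2 with MgCl2/KCl, 1 h at room temperature. ATP formed was read by luciferase luminescence and normalized to no-enzyme and uninhibited controls.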
Pf growth 48h: P. falciparum growth inhibition at 48 hours (one generation) | P. falciparum luciferase growth in erythrocytes, 48 h | hit rate 5.9% among 310,000 | Potency, µM (highest dose often 28.7 µM), for the others: at the top dose activity change, negative = inhibition, most hits filed as inhibitors; note: potency is the fitted concentration of half-maximal effect; % is set by controls: 0 for no effect and ±100 for the full control effect
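Cell-based growth assay: transgenic P. falciparum expressing firefly luciferase, cultured in red cells within RPMI 1640 containing 0.5% w/v Albumax, 24 mM bicarbonate and gentamycin. A drop in luciferase activity indicates inhibition.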
Shiga toxin inh: Shiga toxin inhibition. Vero cells, Shiga toxin protein synthesis inhibition reporter. inhibition, % at 38.7 µM. hit rate 9.2% among 290,000. AID 2315; in the data active = inhibition mostly above about 28%, no sharp cut-off; inactive = mostly below about 43%; note: 0% is about no effect
Pf growth 96h: inhibits malaria parasite growth, 96 h; hit rate 6.9% among 320,000; P. falciparum luciferase reporter growth, 96 h; AID 504834; Potency, µM (top dose mostly 28.7 µM), for inactives: at the highest dose activity change, negative = inhibition, actives largely listed as inhibitors; note: potency is the fitted concentration of half-maximal effect; % is set by controls: 0 for no effect and ±100 for the full control effect
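Two-generation exposure (96 h) targets delayed-death phenotype. Reporter parasites carrying integrated firefly luciferase, in red cells at 2% hematocrit and 0.05% parasitemia final, kept at 37 C, 5% CO2; luminescence loss indicates inhibition.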
CHX counter: counter-screen hit for Shiga toxin inhibitors, cycloheximide; cell reporter, cycloheximide protein synthesis inhibition counterscreen; max response, %; hit rate 12% among 300,000; AID 2314; in the data active = max response mostly above about 13%, no sharp cut-off; inactive = mostly below about 14%; note: read at 38.3 µM for the half of the compounds with a filed dose; 0% is about no effect
The depositor's hits bear a star; i = inactive; ? = inconclusive; . = no result given; [ ] = remark or other dose. In the library only some 22% were active in any assay of this set; here they are far more common. Unless noted, calls come from the whole dose curve; as a rule, active = well fitted inhibition curve with a large enough effect; inconclusive = small, poorly fitted or top-dose-only effect, or another doubt; inactive = no such curve, though single readings can be large or run the other way.

SMILES	LmPK inhibitor	Pf growth 48h	Shiga toxin inh	Pf growth 96h	CHX counter
C#CCOCCOCCOCCNc1nc(N2CCN(C(=O)CCCCCCCCCCNC(=O)[C@H](CCC(=O)O)n3cc(CCCCCN)nn3)CC2)nc(N2CCN(C(=O)CCCCCCCCCCNC(=O)[C@@H]([C@H](C)O)n3cc(C)nn3)CC2)n1	.	3.29µM*	.	?	.
Oc1ccccc1-c1cc(-c2cccc(F)c2)n[nH]1	-18.2%	-10.6%	122.0*	?	37.3*
COc1ccc(-c2ccc3c(N)c(C(=O)c4cccc(OC)c4)sc3n2)cc1	9.3%	.	60.3	38.8%	12.1
Cc1nc(N2CCC(C)CC2)c2c(C)c(C(=O)Nc3cccc(C(F)(F)F)c3)sc2n1	-1.4%	?	21.7	-23.6%	2.3
Cc1ccc(CN(C(=O)c2ccc([N+](=O)[O-])cc2)C2CCS(=O)(=O)C2)o1 (stereo not given)	-0.1%	6.2%	-8.2	10.5%	-5.0
Cc1ccc(/C=C/C(=O)NC(=S)Nc2ccccc2C(=O)NC2CCCCC2)cc1	-0.2%	?	-5.8	?	-0.9
O=c1[nH]c2ccccc2c(O)c1-[n+]1ccccc1	-5.6%	3.0%	43.2	13.6%	-1.2
CSc1nc(-c2ccccc2)nn1C(=O)c1ccccc1	0.8%	12.0%	45.1	61.3%	14.4*
C#CCOCCOCCOCCNc1nc(N2CCN(C(=O)Cn3cc(CCCN=C(N)N)nn3)CC2)nc(N2CCN(C(=O)[C@H](C(C)C)n3cc(CCO)nn3)CC2)n1	5.6%	-8.4%	-14.4	?	-2.1
O=C(Nc1ccccc1)c1cccc(S(=O)(=O)NCc2ccco2)c1	-1.0%	-7.8%	52.3*	55.1%	50.1*
Cc1sc2nc(C)n(/N=C/c3ccccc3)c(=O)c2c1C	-2.5%	5.8%	-13.9	.	-2.6
CCOC(=O)C1CCCN(C(=O)c2cc(S(=O)(=O)N(C)C)ccc2N2CCCC2)C1 (stereo not given)	.	12.0%	.	?	.
O=C(Nc1ccccc1F)c1ccn[nH]1	3.6%	98.3%	46.8*	51.3%	22.3*
CCOc1ccc(Cl)cc1S(=O)(=O)N1CCC(C(=O)NCc2ccncc2)CC1	-2.0%	-7.1%	2.8	53.5%	-6.3
Cc1ccc(CN2CCN(/N=C/c3ccc(C)s3)CC2)c(C)c1	-0.8%	-12.8%	-0.6	-7.0%	-3.9
CCc1ccc(N=C2N=C(N)c3ccccc32)cc1	-6.0%	.	54.2*	78.1%	31.8*
COc1cccc(C2/C(=C(\O)c3ccc4c(c3)OCCO4)C(=O)C(=O)N2c2nnc(C)s2)c1 (stereo not given)	-10.7%	8.3%	21.8	?	16.7
Cc1ccc(-c2csc(=Nc3cccnc3)n2CCCn2ccnc2)cc1C	0.5%	10.4µM*	-18.2	3.7µM*	-2.6
Cc1ccc(CCNC(=O)CNC(=O)c2cccs2)cc1	1.3%	23.0%	21.0	24.9%	4.9
COc1ccc(C2/C=C\CN(C(=O)c3ccccc3)CC(=O)N2Cc2ccc(F)cc2)cc1 (stereo not given)	4.4%	?	-5.8	?	-6.6
COCC(=O)Oc1c(Sc2ccccc2[N+](=O)[O-])c(C)nn1C(C)(C)C	1.8%	?	-4.0	?	1.5
Cc1cccc(C)c1NC(=O)CSCc1cccc(CSCC(=O)Nc2c(C)cccc2C)n1	18.1%	.	-6.8	5.22µM*	7.4
O=C(CN1C(=O)NC2(CCCC2)C1=O)Nc1cc(S(=O)(=O)N2CCOCC2)ccc1OCC(F)(F)F	-6.5%	-7.3%	-2.8	10.4%	1.2
Cc1cc(C(=O)CSc2nnnn2C)c(C)n1Cc1ccco1	1.8%	85.9%	87.2*	88.2%	70.6*
CC1CN(C(=O)c2ccc(COc3ccc(C(C)C)cc3)o2)CC(C)O1 (stereo not given)	2.9%	23.3%	195.5*	-5.4%	54.2*
SMILES	LmPK inhibitor	Pf growth 48h	Shiga toxin inh	Pf growth 96h	CHX counter
O=C(O)c1ccccc1C(=O)Nc1c(-c2ccccc2)nc2ccccn12	-2.6%	8.6%	18.1	18.6%	27.2*
O=C(CCCOc1ccc(Cl)cc1Cl)Nc1ccncc1	0.3%	.	24.6	-40.7%	14.8*
Cc1ccc(NCc2nc3ccccc3n2C)cc1	?	155.0%	95.0*	?	48.6*
COc1ccc(CN2C(=NC(=O)COc3ccccc3)SC3CS(=O)(=O)CC32)cc1 (stereo not given)	-0.9%	?	-8.3	?	-3.2
Cc1cc2cc(NC(=O)c3ccco3)ccc2[nH]1	1.9%	130.6%	137.0*	17.0%[5.75 µM]	61.2*
COc1ccc(NS(=O)(=O)c2ccc(C(=O)N3CCN(Cc4ccccc4)CC3)cc2)cc1	5.5%	?	33.9	?	6.0
CCn1nc(NS(=O)(=O)c2ccc([N+](=O)[O-])cc2)c2cc3ccccc3nc21	-7.0%	5.4%	-2.6	?	-6.2
c1csc(-c2nn3c(Cn4cnc5ccccc54)nnc3s2)c1	-5.4%	-19.5%	-7.0	-5.1%	-1.2
CC(=O)c1ccc(N(C(=O)c2csnn2)C(C(=O)NC2CCCC2)c2ccccc2)cc1 (stereo not given)	-1.6%	-18.5%	-7.1	17.7%	2.9
CCOc1ccc(NC(=O)CN2C(=O)CSC2=O)cc1	-14.3%	11.9%	79.2*	?	15.4*
Cc1cccc(N2CCN(C(=O)C3CCC(CNS(=O)(=O)c4cccs4)CC3)CC2)c1C (stereo not given)	-2.4%	5.22µM*	-9.0	-3.0%	-1.8
CCOC(=O)c1ccccc1NC(=O)COC(=O)CN1C(=O)C2CC=CCC2C1=O (stereo not given)	2.0%	-3.1%	-16.2	-22.4%	4.4
O=C(c1cccc(C(=O)N2CCN(c3ccccc3F)CC2)c1)N1CCN(c2ccccc2F)CC1	-7.8%	13.1µM*	-1.7	-0.5%	1.6
C=CCc1cccc(/C=N/NC(=O)CNc2ccccc2OC)c1O	8.6%	?	9.9	24.0%	0.7
COc1ccc(N2CCN(C(=O)C3(C)CC3(Cl)Cl)CC2)cc1 (stereo not given)	1.6%	-4.1%	2.2	?	-3.1
Cc1cccn2cc(CSc3ccccc3N)nc12	-8.6%	.	59.4	64.5%	30.9*
CC(C)(O)C#Cc1ccc(C(=O)NC(CCCNC(N)=O)C(=O)O)s1 (stereo not given)	0.5%	1.9%[5.75 µM]	0.2	?	-2.6
O=C(NCc1nc2ccccc2[nH]1)C1=C[C@H](c2ccc3c(c2)OCO3)C[C@H](OCCCCO)O1	7.4%	?	22.6	4.15µM*	9.4
CC1(c2ccc([N+](=O)[O-])cc2)NC(=O)N(CC(=O)Nc2cccnc2Cl)C1=O (stereo not given)	.	4.1%	.	11.7µM*	.
Cc1cccc(NC(=O)c2ccccc2NC(=O)Cc2ccccc2)c1C	-1.9%	41.4%	-8.5	40.0%	-2.3
C(=C\c1ccccc1)/C=N/N1CCN(Cc2ccccc2)CC1	3.7%	37.0%	43.3*	53.1%	27.0*
Cc1cc(C)cc(NC(=O)c2cc(Cl)sc2Cl)c1	0.2%	23.9%	22.8	46.4%	29.7*
O=C(CSc1nnc(-c2ccc(O)cc2)o1)N1CCOCC1	-2.7%	51.4%	113.8	.	52.7*
N#Cc1cccc(NC(=O)CN2CCN(Cc3ccccc3)CC2)c1	1.4%	-9.3%	-7.2	5.7%	-1.6
Cc1cc(N2CCCC2)nc(N2C3CCC2CC(O)(c2ccc(F)cc2)C3)n1 (stereo not given)	1.0%	?	18.3	145.4%	-6.1
O=C(Nc1ccc(C(F)(F)F)cc1)c1ccccc1-n1cnnn1	.	11.5%	.	-17.8%	.
Cc1ccccc1NC(=O)CSc1nnc(C2CC2)n1CC1CCCO1 (stereo not given)	-8.4%	16.4%	-8.9	28.2%	-4.6
Cc1nnc(NC(=O)c2ccccc2Oc2ccccc2)s1	4.2%	-17.7%	-5.5	4.6%	-3.7
CC(C)OC(=O)C(C)Oc1ccc(C(=O)NCCc2ccccc2)cc1 (stereo not given)	4.7%	64.3%	40.0*	8.6%	24.8*
